# Data published in PubChem BioAssay.
# The source made the active and inactive calls.
# Assays:
# [1] = A549 cell viability effects, profiling panel, calcein-AM fluorescence, 48 h, basal (AID 1162); conditions: higher = more signal
# [2] = adipocyte viability effects, profiling panel, cell-based, 3T3-L1 adipocytes, calcein-AM fluorescence, 48 h, basal (AID 1163); conditions: 3T3-L1 adipocytes viability, higher = more signal
# [3] = HepG2 cell viability effects, profiling panel, calcein-AM fluorescence, 48 h, basal (AID 1164); conditions: higher = more signal
# [4] = MM1S cell viability effects, profiling panel, calcein-AM fluorescence, 48 h, basal (AID 1165); conditions: higher = more signal;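 note: viability of MM1S multiple myeloma cells under basal unstimulated conditions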
# [5] = basal RPMI8226 viability, no added stimulus, profiling panel, cell-based, calcein-AM fluorescence, 48 h, PK04 Diversity Set (AID 1166); conditions: RPMI8226 myeloma viability, higher = more signal;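 note: cells grown under basal conditions without added stimulus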
# [6] = basal HepG2 mitochondrial membrane potential changes, profiling panel, cell-based, JC-1 fluorescence, 24 h, 100 nL compound (AID 1167); conditions: higher = more signal
# [7] = basal 3T3-L1 adipocyte mitochondrial potential changes, profiling panel, cell-based, JC-1 fluorescence, 3T3-L1 adipocytes, 24 h, 100 nL compound (AID 1168); conditions: JC-1 mitochondrial fluorescence, higher = more signal, called active from +8 up or from −8 down
# [8] = basal RPMI8226 mitochondrial membrane potential changes, profiling panel, cell-based, JC-1 fluorescence, 24 h, 100 nL compound (AID 1169); conditions: RPMI8226 myeloma, JC-1 mitochondrial potential fluorescence, higher = more signal
# [9] = basal MM1S mitochondrial membrane potential changes, profiling panel, cell-based, JC-1 fluorescence, 24 h, 100 nL compound (AID 1170); conditions: higher = more signal
# [10] = A549 lung cancer cell viability effects, profiling panel, resazurin fluorescence, 24 h, PK04 Diversity Set (AID 1171); conditions: higher = more signal, called active from +8 up or from −8 down
# Note: test concentration not given here.
Compound,z-score [1],z-score [2],z-score [3],z-score [4],z-score [5],z-score [6],z-score [7],z-score [8],z-score [9],z-score [10]
CC[C@@H]1C=C(C(=O)O)[C@H](c2ccc(Br)cc2)N1S(=O)(=O)c1ccc(C)cc1,-0.646,-0.506,-0.586,-0.314,-1.13,-0.131,-0.258 (inactive),-0.0108,-0.82,-0.472 (inactive)
O=C1N[C@@H](Cc2ccccc2)C(=O)N2[C@@H]1C[C@@H](C(=O)O)[C@H]2c1cccc(OCCO)c1,0.432,-0.732,-0.0202,-2.61,0.358,1.3,-1.49 (inactive),0.448,-1.19,2.99 (inactive)
COc1cc(Br)cc(C(O)C2C=CC3C(=O)N(C)C(=O)C3N2N2CCCCC2)c1OC (stereo not given),-1.12,-0.456,-0.315,-1.68,-0.18,-1.05,-0.535 (inactive),0.672,-0.129,-0.318 (inactive)
COc1ccc([Si](C)(C)[C@H]2[C@H](CCO)O[C@@]3(C(=O)N(Cc4ccc(N(C=O)c5ccccc5)cc4)c4ccccc43)[C@@H]2C)cc1,-0.585,-1.32,-2.76,-1.48,-3.78,0.119,-0.393 (inactive),-1.03,-1.88,-1.68 (inactive)
C=CCNC(=O)[C@@H]1[C@H]2C(=O)O[C@H](c3ccccc3)[C@H](c3ccccc3)N2[C@H](c2ccc(O)cc2)[C@@]12C(=O)Nc1ccc(C#CCNC(N)=O)cc12,0.0067,1.09,0.767,-0.925,-0.179,-1.14,-1.07 (inactive),-0.994,0.435,0.552 (inactive)
NCCCCCNC(=O)[C@@H]1C[C@@H]2C(=O)N[C@@H](Cc3ccccc3)C(=O)N2[C@@H]1c1ccc(O)cc1,-0.119,0.588,-0.0207,-1.4,-0.0144,0.181,-0.0278 (inactive),0.00631,0.397,-0.0029 (inactive)
O=C1NC(=O)C2C1C=CC(C(O)c1cc(C(F)(F)F)cc(C(F)(F)F)c1)N2Nc1ccccn1 (stereo not given),-1.02,-0.485,-0.165,0.34,-0.559,-0.326,-0.169 (inactive),0.372,-0.204,-0.568 (inactive)
COc1ccc([Si](C)(C)[C@@H]2[C@@H](CCO)O[C@]3(C(=O)N(Cc4ccc(N(C=O)c5ccccc5)cc4)c4ccccc43)[C@H]2C)cc1,-0.844,-0.193,-3.46,-1.94,-3.9,-0.164,0.21 (inactive),-0.95,-1.26,-2.71 (inactive)
COCCOC(=O)N1C(=O)[C@@]2(c3ccccc31)[C@H](c1ccccc1OCCO)N1[C@H](c3ccccc3)[C@H](c3ccccc3)OC(=O)[C@H]1[C@@H]2C(=O)N1CCN(c2ncccn2)CC1,-0.588,-0.678,-0.478,-1.7,-0.949,0.323,0.665 (inactive),-0.929,-1.36,-1.05 (inactive)
NC(=O)N1C(=O)C2C(C1=O)C1C=C(c3ccc(CO)cc3)C2C(c2cccs2)N1Cc1cccc(OC(F)(F)F)c1 (stereo not given),1.56,0.868,0.0764,-2.08,-2.08,-1.7,0.863 (inactive),-0.85,-1.67,-0.69 (inactive)
COC(=O)C(CC#Cc1ccc2c(c1)[C@]1(C(=O)N2)[C@H](C(=O)Nc2nc3ccccc3s2)[C@H]2C(=O)O[C@H](c3ccccc3)[C@H](c3ccccc3)N2[C@@H]1c1ccc(O)cc1)C(=O)OC,0.567,0.823,1.49,-1.15,-3.43,-2.74,-0.383 (inactive),-1.31,-0.561,0.502 (inactive)
C=CCNC(=O)[C@@H]1[C@H]2C(=O)O[C@H](c3ccccc3)[C@H](c3ccccc3)N2[C@H](c2ccc(O)cc2)[C@@]12C(=O)N(C(=O)OCCOC)c1ccc(C#CCNC(N)=O)cc12,0.978,0.921,0.866,0.768,1.09,-0.194,-0.323 (inactive),0.383,0.751,-0.645 (inactive)
[N-]=[N+]=Nc1ccccc1[C@@H]1OC(c2ccc(OCCCO)cc2)=N[C@]1(Cc1ccccc1)C(=O)N1CCOCC1,-0.539,-1.63,-0.404,-3,-4.17,0.593,2.15 (inactive),-1.21,-1.09,-1.56 (inactive)
CC(C)NC(=O)[C@@]1(C)c2ccccc2C(=O)N(Cc2cc(C(F)(F)F)cc(C(F)(F)F)c2)[C@H]1c1ccc(CO)cc1,1.25,-0.562,0.481,-0.137,-0.825,0.718,0.468 (inactive),-0.382,-0.527,-0.558 (inactive)
O=C(NCCN1CCOCC1)[C@@H]1c2ccccc2C(=O)N(C2CCCCC2)[C@H]1c1ccc(CO)cc1,1.37,1.19,2.16,-0.165,-1.03,3.08,-0.0789 (inactive),0.0842,0.146,1.17 (inactive)
CO[C@H]1O[C@H](CO)[C@@H](OC(=O)Nc2ccc(Oc3ccccc3)cc2)[C@H](OC(=O)Nc2ccc3c(c2)OCO3)[C@H]1OC(=O)Nc1ccc2c(c1)OCO2,-0.331,0.377,0.106,-0.789,-0.594,-0.185,2.17 (inactive),-0.583,0.818,0.104 (inactive)
CC1(C)[C@@H]2CC(C(O)C3C=CC4C(=O)N(Cc5ccccc5)C(=O)C4N3n3cnnc3)=C[C@H]1C2 (stereo not given in full),-0.868,-0.622,0.0607,-0.0282,0.346,-0.237,0.352 (inactive),-0.124,-0.649,1.18 (inactive)
C=C(COC)/C(=C/C[C@@H](OC(=O)c1ccncc1)c1ccc(CO)o1)c1cc(C(=O)OC)ccc1OC,0.27,-0.766,0.466,-0.761,-0.27,0.232,-0.478 (inactive),-0.277,-1.28,0.386 (inactive)
NC(=O)NCC#Cc1ccc2c(c1)[C@]1(C(=O)N2)[C@H](c2ccc(O)cc2)N2[C@H](c3ccccc3)[C@H](c3ccccc3)OC(=O)[C@H]2[C@@H]1C(=O)O,0.517,0.145,0.829,0.343,-1.12,-1.2,-1.47 (inactive),0.183,-0.713,-0.397 (inactive)
C=CCC(OC(C)=O)[C@@H]1[C@@H](N(Cc2ccc(-c3ccccc3)cc2)C(=O)c2ccc(-c3ccccc3)cc2)c2cc(OCCCO)ccc2N1C(=O)Cc1ccc2ccccc2c1 (stereo not given in full),-0.475,0.367,0.325,-2.3,-0.806,0.96,-1.07 (inactive),-0.793,0.292,1.2 (inactive)
O=C1C2C=CC(C(O)c3cc(C(F)(F)F)cc(C(F)(F)F)c3)N(n3cnnc3)C2C(=O)N1Cc1ccccc1 (stereo not given),-0.416,0.649,-0.167,0.0347,-1.41,-0.605,-1.62 (inactive),0.11,0.914,-0.226 (inactive)
CC(C)(C)OC(=O)CC[C@]1(C(=O)N2CCOCC2)N=C(c2ccc(OCCCO)cc2)O[C@H]1c1ccccc1N=[N+]=[N-],0.901,0.232,0.556,-0.474,-0.337,1.27,3.46 (inactive),-0.252,0.103,1.03 (inactive)
CCCC[C@@H]1C[C@H]1[C@@H](NC(=O)c1ccco1)c1ccccc1C(F)(F)F,-2.09,-1.51,-0.489,-1.1,-0.484,-1.7,-1.22 (inactive),-0.583,-0.481,-0.26 (inactive)
C=C(CCCC)/C(=C/C[C@@H](OC(=O)c1ccncc1)c1ccc(OCCO)cc1)c1cc(C(=O)OC)ccc1OC,0.941,-0.18,1.86,-0.61,-0.385,2.46,-0.451 (inactive),-0.728,-0.969,0.998 (inactive)
O=C1C2C=CC(C(O)CCc3ccccc3)N(Nc3ccccc3F)C2C(=O)N1c1ccccc1 (stereo not given),-0.804,0.255,-0.31,0.596,-1.46,-0.257,0.377 (inactive),-0.448,-0.515,0.387 (inactive)
C=CCC(OC(C)=O)[C@@H]1[C@@H](N(Cc2cccc3ccccc23)C(=O)c2ccc(-c3ccccc3)cc2)c2cc(OCCCO)ccc2N1C(=O)c1ccc2ccccc2c1 (stereo not given in full),-0.525,-0.526,-0.62,0.279,-0.494,1.62,-0.693 (inactive),-0.011,-0.000791,1.09 (inactive)
CCCCCCc1nc(-c2ccc(OC)nc2)cc2c1[Si](C(C)C)(C(C)C)O[C@H]2c1ccccc1,-0.33,-0.261,-1.1,-0.26,-1.12,-1.14,-1.3 (inactive),-0.198,-0.281,0.98 (inactive)
C=CCOC(=O)[C@@H]1[C@H]2C(=O)O[C@H](c3ccccc3)[C@H](c3ccccc3)N2[C@H](c2ccc(OCCOC(=O)[C@@H]3C[C@@H]4C(=O)NCC(=O)N4[C@@H]3c3ccc(O)cc3)cc2)[C@@]12C(=O)Nc1ccc(I)cc12,-0.814,0.198,-0.207,-0.647,-0.319,-2.11,-0.444 (inactive),-0.972,-0.919,0.994 (inactive)
NC(=O)NCC#Cc1ccc2c(c1)[C@]1(C(=O)N2)[C@H](C(N)=O)[C@H]2C(=O)O[C@H](c3ccccc3)[C@H](c3ccccc3)N2[C@@H]1c1ccc(O)cc1,-0.851,-0.842,-0.848,0.201,0.375,-1.73,-0.344 (inactive),-0.758,-0.094,0.808 (inactive)
